The structures appear in SMILES notation. Records with an inconclusive call do not appear. The source made the active and inactive calls. The call rests on the fitted dose curve; in most records, active means well fitted inhibition curve with a large enough effect; inconclusive means small, poorly fitted or top-dose-only effect, or effect the other way; inactive means flat fitted curve, though single readings scatter.

Sequence of ATP-dependent 6-phosphofructokinase (Trypanosoma brucei brucei) (O15648 whole entry, looked up): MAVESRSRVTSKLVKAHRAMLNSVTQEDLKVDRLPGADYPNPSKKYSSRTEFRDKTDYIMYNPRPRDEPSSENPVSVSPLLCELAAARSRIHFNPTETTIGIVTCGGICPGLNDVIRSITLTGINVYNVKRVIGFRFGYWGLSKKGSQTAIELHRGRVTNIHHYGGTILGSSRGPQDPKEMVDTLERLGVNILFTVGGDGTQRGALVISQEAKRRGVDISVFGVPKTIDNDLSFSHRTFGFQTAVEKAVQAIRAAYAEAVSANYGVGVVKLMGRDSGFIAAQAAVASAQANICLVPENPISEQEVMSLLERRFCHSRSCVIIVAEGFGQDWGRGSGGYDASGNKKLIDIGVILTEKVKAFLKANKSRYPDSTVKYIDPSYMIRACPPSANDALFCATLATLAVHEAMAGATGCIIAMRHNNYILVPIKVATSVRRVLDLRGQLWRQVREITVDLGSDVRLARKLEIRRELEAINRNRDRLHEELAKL

This assay has as its target ATP-dependent 6-phosphofructokinase (Trypanosoma brucei brucei) (UniProt O15648). Briefly: qHTS Assay to Find Inhibitors of T. brucei phosphofructokinase: hit validation (AID 492961).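 Further: luminescence reports ADP formed as PFK phosphorylates fructose-6-phosphate with ATP.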 Conditions: T. brucei PFK, ADP-Glo luminescence; series mostly up to 51.4 µM. The text has this: NIH Molecular Libraries Probe Production Network [MLPCN] NIH Chemical Genomics Center [NCGC] Grant: 1 R03 MH092153-01 PI Name: Malcolm Walkinshaw, University of Edinburgh NCGC Assay Overview: Various species of the protozoan family Trypanosomatidae are responsible for a range of serious human diseases in tropical and subtropical areas of the world. […] Many of the disorders caused by trypanosomatids are fatal if left untreated, but most currently used drugs are inefficient and toxic. […] Oxidative metabolism involving the mitochondrial tricarboxylic acid cycle and oxidative phosphorylation are repressed in these parasites, and recent RNA interference (RNAi) experiments have shown that even partial depletion of certain individual glycolytic enzymes can lead to the death of cultured parasites. One such glycolytic enzyme, phosphofructokinase (PFK), catalyzes the formation of fructose-1,6-bisphosphate (F1,6BP) and ADP from fructose-6-phosphate (F6P) and ATP, and in many metabolic circumstances makes an important contribution to the control of flux through the glycolytic pathway. As a specific glycolytic target, PFK is particularly attractive as it catalyzes the first irreversible step in glycolysis, and structural and kinetic studies have shown very substantial and essential differences from corresponding host enzymes, allowing for the discovery of parasite-selective inhibitors. The goal of this screen is to find small-molecule inhibitors of T. brucei PFK using a biochemical assay that measures PFK activity as a function of ADP production. A luminescence-based assay for T. brucei PFK activity has been developed which uses luciferase to detect production of ADP. Traditional luciferase-based nucleotide detection reagents rely on ATP production as a direct substrate for the luciferase reaction; however, PFK catalyzes the transfer of a phosphate from ATP to F6P, resulting in the net depletion of ATP. To directly measure the ADP product of the PFK reaction, we used the ADP-Glo detection kit (Promega), which utilizes two separate reactions to 1) deplete all remaining uncatalyzed ATP and 2) convert all remaining ADP to ATP, which is then detected through a traditional luciferase-coupled reaction. Compounds were screened as a concentration-titration series that ranged from 57 uM to 0.7 nM.
NCGC Assay Protocol Summary: Substrate buffer was dispensed into white, solid 1536-well plates at 3uL/well in 0.1M triethanolamine (TEA) buffer, pH 8.0, containing final concentrations of 5 mM MgCl2, 0.01% Tween20, 0.5 mM fructose-6-phosphate (F6P) and 0.1mM ATP. Then, 23 nL of compounds or DMSO were delivered to each well using a pin tool. One uL T. brucei PFK (0.1M TEA, 0.01% Tween20, 0.1% bovine serum albumin (BSA) and 1.25nM PFK, final concentrations) was then dispensed, and plates were incubated at room temperature for 45 min. The luminescent detection reagent, ADP-Glo (Promega), was then added in two steps: the first reagent, ADP-Glo (which converts remaining uncatalyzed ATP), was added at 2.5uL/well and incubated for ten minutes at room temperature, and the second component, Kinase Detection reagent (which converts ADP to ATP as a substrate for luciferase-based luminescence), was added immediately after at 5uL/well, followed by one final ten minute room temperature incubation. The plates were measured on a ViewLux plate reader for luminescent signal using a clear filter with a one second exposure. The %Activity was determined from the corrected luminescence values. As no specific T. brucei PFK inhibitors have been identified in the literature, 1x (1.25nM) and 0x PFK enzyme controls (untreated) were included to normalize %Activity of identified inhibitors; 0x enzyme values corresponded to 100%Activity (full inhibition), while 1x PFK enzyme values were used to normalize 0%Activity (no inhibition). Concentration-response curves were fitted to the signals arising from the resulting luminescence. […]
In the case of `O=C(O)c1c(Cl)c(Cl)c(Cl)c(Cl)c1-c1c2cc(I)c(=O)c(I)c-2oc2c(I)c(O)c(I)cc12`, the outcome was inactive.

`NCCS`: the call was inactive.

As for `CC(=O)N[C@@H](CS)C(=O)O`, the outcome was inactive.

In the case of `COc1ccc(Cc2nccc3cc(OC)c(OC)cc23)cc1OC`, the outcome was inactive.

Consider `CC/C(=C(\c1ccccc1)c1ccc(OCCN(C)C)cc1)c1ccccc1`, for which the call was inactive.

Take `CCCCCN(C)CCC(O)(P(=O)(O)O)P(=O)(O)O`: the compound was called inactive.

With `C[C@@H](O)[C@H]1C(=O)N2C(C(=O)O)=C(S[C@@H]3CN[C@H](C(=O)N(C)C)C3)[C@H](C)[C@H]12`, the result was inactive.

On to `Clc1ccc(Cn2c(CN3CCCC3)nc3ccccc32)cc1`, for which the call was inactive.

In the case of `O=c1[nH]cnc2c1ncn2[C@H]1CC[C@@H](CO)O1`, the result was inactive.

In the case of `CC(=O)CCCCn1c(=O)c2c(ncn2C)n(C)c1=O`, the result was inactive.

With `C[N+](C)(C)CCCCCC[N+](C)(C)C`, the compound was classed as inactive.

As for `CC(=O)O[C@]1(C(C)=O)CC[C@H]2[C@@H]3C=C(Cl)C4=CC(=O)[C@@H]5C[C@@H]5[C@]4(C)[C@H]3CC[C@@]21C`, the result was inactive.

For `Cc1cccc(C)c1OCC(C)N` (stereo not drawn), the result was inactive.

In the case of `COc1cc2ncnc(Nc3ccc(F)c(Cl)c3)c2cc1OCCCN1CCOCC1`, the outcome was inactive.

Turning to `CC(C)(C)c1ccc(C(O)CCCN2CCC(C(O)(c3ccccc3)c3ccccc3)CC2)cc1` (stereo not drawn), the compound was called inactive.

`CC1=C(/C=C/C(C)=C/C=C/C(C)=C/C(=O)Nc2ccc(O)cc2)C(C)(C)CCC1`: the call was inactive.

With `Cc1cnc(C(=O)O)c[n+]1[O-]`, the compound was called inactive.

In the case of `CCOC(=O)O[C@]1(C(=O)OCCl)CC[C@@H]2[C@H]3CCC4=CC(=O)C=C[C@]4(C)[C@@H]3[C@@H](O)C[C@@]21C`, the outcome was inactive.

Turning to `O=C(O)CCc1nc(-c2ccccc2)c(-c2ccccc2)o1`, the outcome was inactive.

For the compound `CCN(CC)C(=O)c1ccc(O)c(OC)c1`, the result was inactive.

In the case of `CCN1CCC[C@H]1CNC(=O)c1cc(S(N)(=O)=O)ccc1OC`, the compound was classed as inactive.

`O=C1Nc2ccc(Cl)cc2C(C#CC2CC2)(C(F)(F)F)O1` (stereo not drawn): the outcome was inactive.

For `O=C(O)Cc1cccc2ccccc12`, the compound was classed as inactive.

For the compound `CCN(CC)CCOC(=O)c1ccc(N)cc1`, the compound was classed as inactive.

As to `CN(C)CCC(c1ccccc1)c1ccccn1` (stereo not drawn), the compound was called inactive.

Regarding `COc1ccccc1N1CCN(CCCNc2cc(=O)n(C)c(=O)n2C)CC1`, the outcome was inactive.

With `O=C1NCC2(CCN(CCc3ccccc3)CC2)O1`, the result was inactive.

Take `CC1(C)O[C@H]2C[C@@H]3[C@H]4CCC5=CC(=O)C=C[C@]5(C)[C@@]4(F)[C@@H](O)C[C@]3(C)[C@]2(C(=O)CO)O1`: the outcome was inactive.
